FLuc modulator – qHTS profiling assay for firefly luciferase inhibitor/activator using purifed enzyme and Km concentrations of substrates (counterscreen for miR-21 project); purified FLuc, Km substrates, luminescence inhibition; Potency, µM (highest dose often 57.5 µM), hits mostly inhibitors; actives 6.9% (n = 360,000); note: nearly all actives have a fitted effect of over 55% in size
Target sequence (P08659 whole entry, looked up): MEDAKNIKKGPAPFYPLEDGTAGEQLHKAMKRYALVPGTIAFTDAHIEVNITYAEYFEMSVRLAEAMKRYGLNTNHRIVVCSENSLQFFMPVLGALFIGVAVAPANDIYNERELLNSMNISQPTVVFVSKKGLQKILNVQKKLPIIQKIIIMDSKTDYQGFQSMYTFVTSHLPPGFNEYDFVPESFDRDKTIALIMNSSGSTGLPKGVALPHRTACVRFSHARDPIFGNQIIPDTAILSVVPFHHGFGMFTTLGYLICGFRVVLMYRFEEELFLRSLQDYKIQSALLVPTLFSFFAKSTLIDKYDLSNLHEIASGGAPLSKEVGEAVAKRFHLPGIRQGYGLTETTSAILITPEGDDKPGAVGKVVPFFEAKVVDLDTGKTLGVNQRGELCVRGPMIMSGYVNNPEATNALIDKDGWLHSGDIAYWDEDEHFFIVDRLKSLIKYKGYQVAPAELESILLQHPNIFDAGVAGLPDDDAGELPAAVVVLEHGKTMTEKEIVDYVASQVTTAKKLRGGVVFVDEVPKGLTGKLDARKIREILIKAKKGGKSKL
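Biochemical qHTS of compounds, final roughly 60 µM downward over six points, against 10 nM purified firefly luciferase using Km concentrations of substrates (10 uM D-luciferin, 10 uM ATP) in Tris acetate pH 7.5 buffer; luminescence output.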
ELG1 DNA repair – qHTS screen for small molecules that inhibit ELG1-dependent DNA repair in human embryonic kidney (HEK293T) cells expressing luciferase-tagged ELG1 | HEK293T ELG1-luciferase reporter, luminescence, 16 h; DNA damage induced by 5-fluorouridine | Potency, µM (doses to about 46.1 µM), hits mostly inhibitors | actives 2.3% (n = 330,000) | AID 504467, 2011; note: nearly all actives have a fitted effect of over 55% in size
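Luminescence from the luciferase reporter, measured 30 min after ONE-Glo reagent at room temperature, was the read-out. Beforehand, 2,000 cells per well were exposed for 16 hr at 37 °C to 5-fluorouridine together with compound or vehicle.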
Rab9 promoter act – qHTS Assay for Rab9 Promoter Activators; Huh7 Rab9 promoter-luciferase reporter, luminescence, 24 h; Potency, µM (series often up to 9.22 µM), usual class: activators; actives 2.8% (n = 320,000); note: nearly all actives have a fitted effect of over 60% in size
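Promoter activation is measured as luciferase luminescence in Huh7 cells stably transfected with a Rab9 promoter–luciferase construct, following 24 h compound exposure at 37 °C and 10 min reagent incubation at ambient temperature.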
ELG1 genotoxic – qHTS screen for small molecules that induce genotoxicity in human embryonic kidney (HEK293T) cells expressing luciferase-tagged ELG1; HEK293T ELG1-luciferase reporter, luminescence, 16 h; Potency, µM (top dose mostly 46 µM), usual class: activators; actives 1.3% (n = 330,000); AID 504466, 2011; note: nearly all actives have a fitted effect of over 60% in size
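Genotoxic stress is detected as increased luminescence from luciferase-tagged ELG1 in HEK293T cells, measured with ONE-Glo after a 16 hr treatment at 37 °C.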
SMN2 splice up – qHTS Assay for Enhancers of SMN2 Splice Variant Expression | HEK293 SMN2-luciferase splicing reporter, luminescence, 30-36 h | Potency, µM (highest dose often 46.1 µM), most hits filed as activators | actives 2.8% (n = 210,000) | AID 1458, 2008; note: nearly all actives have a fitted effect of over 55% in size
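qHTS luciferase splicing reporter: luminescence rises when SMN2 exon 7 is included in transfected HEK293 cells. Compound exposure lasted 30-36 h at 37C, with 4.5 mM final sodium butyrate as control, followed by a ONE-Glo read.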
NPC1 promoter act – qHTS Assay for NPC1 Promoter Activators; Potency, µM (titrated, usually from 9.22 µM), usual class: activators; actives 2.4% (n = 320,000); Huh7 NPC1 promoter luciferase reporter, 24 h; note: nearly all actives have a fitted effect of over 60% in size
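Luminescence read-out of NPC1 promoter-driven luciferase in stably transfected Huh7 cells; compounds delivered in DMSO and left 24 h at 37C, 5% CO2, qHTS titration format.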
A number is an active result; 0 = inactive; ? = inconclusive; - = not tested or not shown. Sampled rows, rich in hits. Any-hit rate of the full collection: about 9.2%. Calls come from the whole dose curve; as a rule, active = well fitted curve in the direction sought with a large enough effect; inconclusive = small, poorly fitted or top-dose-only effect, or another doubt; inactive = no such curve, though single readings can be large; an effect the other way counts as inactive or inconclusive.

SMILES | FLuc modulator | ELG1 DNA repair | Rab9 promoter act | ELG1 genotoxic | SMN2 splice up | NPC1 promoter act
CCN(CC)S(=O)(=O)c1ccc(N=Nc2c(C)[nH]n(C(N)=S)c2=O)cc1 | 8.5µM | ? | ? | 0 | ? | ?
CN(C(=O)COC(=O)c1ccccc1NCc1ccco1)c1c(N)n(Cc2ccccc2)c(=O)[nH]c1=O | 0 | 0 | 0 | 0 | - | 0
COc1ccc2cc(C(N)=O)c(=Nc3ccccc3)oc2c1 | 0 | ? | 1.6µM | ? | 0 | 3.5µM
c1ccc(-c2nnc(NC3=NCCC3)o2)cc1 | 6µM | ? | 0.35µM | 1.8µM | 8.9µM | ?
CC(C)CCNC(=O)C(=O)Nc1ccccc1 | ? | ? | 1.6µM | ? | ? | 3.5µM
CCC(C(=O)NCCc1ccc(OC)c(OC)c1)n1nc(C)c2sc3ccccc3c2c1=O (stereo not drawn) | 19µM | - | - | - | - | -
O=C(N/N=C/c1c[nH]c2ccccc12)c1cc(-c2cccc3ccccc23)n[nH]1 | 15µM | 0 | 0 | 0 | 0 | 0
C=CC[C@@H](CC(=O)N[C@H](CO)Cc1ccccc1)C(=O)N[C@H](COC(=O)[C@@H](CC=C)Cc1ccc(F)cc1)Cc1c[nH]c2ccccc12 | - | 20.6µM | - | 0 | - | -
Cc1ccccc1NC(=O)c1c(NC(=O)c2ccccc2)sc2c1CCC2 | ? | - | - | - | 0 | -
CC(=O)Nc1cccc(OCc2cnc(Cl)s2)c1 | 0 | ? | 0 | 0 | 0 | 0
c1ccc(COc2ccc(Oc3nc(N4CCCCC4)nc(N4CCOCC4)n3)nn2)cc1 | 0 | ? | 0 | 0 | 22µM | 0
CCN(CC)S(=O)(=O)c1ccc(C(=O)NNC2=NS(=O)(=O)c3ccccc32)cc1 | 0 | 0 | 0 | 0 | - | 0
CCN(CC)c1ccc(NC(=O)c2cc(Cl)ccc2OC)cc1 | 15µM | 0 | 0 | 0 | 0 | 0
COc1ccc(OCC(=O)N(Cc2sccc2C)C2CCS(=O)(=O)C2)cc1 (stereo not drawn) | 0 | 0 | 0 | 0 | 0 | 0
O=C(Cn1ncc(Cl)c(Cl)c1=O)NC1CCCCC1 | - | ? | 0 | 0 | - | 0
COc1ccc(Cc2nc3ccc(C(=O)N4CCCCC4CCO)cc3o2)cc1 (stereo not drawn) | 0 | 0 | 0 | 0 | - | 0
O=S(=O)(c1ccc(-c2nnc(SCc3ccccc3)o2)cc1)N1CCCC1 | 0 | ? | 0 | 0 | 0 | 0
O=C(NCCc1ccccc1)c1cnc2ccccc2n1 | 8.5µM | ? | 1.4µM | ? | - | 3.5µM
COC(=O)N/N=C/c1cn(CCCOc2ccccc2)c2ccccc12 | 0 | 16µM | ? | 0 | 0 | ?
CCOC(=O)c1sc(NC(=O)c2ccc(S(=O)(=O)N3CCCCC3)cc2)nc1-c1ccccc1 | 0 | 20.6µM | 0 | 0 | 0 | 0
Cc1ccc(NC(=O)c2oc3ccccc3c2C)nc1 | 12µM | ? | 3.2µM | ? | - | 3.5µM
CCc1cc(C(=O)Nc2nc(-c3ccccn3)cs2)sc1C | 12µM | 0 | 0 | 0 | - | 0
COc1cccc(NC(=O)Nc2cc(-c3cn4cccnc4n3)ccc2OC)c1 | 1.35µM | - | - | - | 8.91µM | -
Cc1ccc2c(c1)-c1onc(C(=O)N3CCN(c4cc(Cl)ccc4C)CC3)c1CO2 | 0 | - | - | - | - | -
CCOCCCNc1nc2ccccc2[nH]1 | 0 | 0 | 0 | 0 | 0 | 0
SMILES | FLuc modulator | ELG1 DNA repair | Rab9 promoter act | ELG1 genotoxic | SMN2 splice up | NPC1 promoter act
COC(=O)c1ccc(CSc2nnc(N)s2)cc1 | ? | ? | ? | 0 | 0 | ?
O=c1cc2[nH]c3ccccc3c(=O)n2nc1-c1ccccc1 | 19µM | ? | ? | 13µM | 0 | ?
Cc1cc(C)n(CCN(C)C(=O)CCc2nnc(CCC3CCCCC3)o2)n1 | 15µM | ? | ? | ? | - | ?
O=C(Nc1ccc(N2CCCC2)c(Cl)c1)c1cccs1 | 2.39µM | ? | 0.447µM | 2.31µM | 2.82µM | 0.708µM
COc1ccc(C=O)cc1CN1CCCN(Cc2ccc(Cl)cc2)S1(=O)=O | 0 | 0 | 0 | 0 | - | 0
CC(C)CN1C(=O)c2ccc(NC(=O)c3ccco3)cc2C1=O | 19µM | ? | ? | 0 | - | ?
CCOC(=O)c1csc(N/N=C2\CCCc3ccccc32)n1 | ? | 0 | 0 | 0 | - | 0
CC(C)/C=C1\CC/C(=C\c2ccc(N(C)C)cc2)C1=O | 0.953µM | ? | ? | 9.2µM | ? | 3.55µM
CN(C(=O)CSc1nnc2[nH]c(=O)cc(-c3ccccc3)n12)c1ccccc1 | 19µM | - | - | - | - | -
Cc1ccc(-c2ccc(=O)n(CC(=O)Nc3ccc(C(C)C)cc3)n2)cc1 | ? | - | - | - | 0 | -
COc1ccc(CCNC(=O)CSc2nnc(NC(C)=O)s2)cc1OC | 0 | ? | 0 | 0 | 0 | 0
CN(C)CCN(C(=O)c1ccco1)c1nc2c(F)cc(F)cc2s1 | 0 | - | - | - | - | -
O=C(Nc1cc2c(cc1Br)OCCCO2)c1ccccc1 | 13µM | ? | 4µM | ? | 16µM | 3.5µM
Cc1cc(C)cc(NC(=O)Cc2noc3ccccc23)c1 | 0 | - | - | - | - | -
O=C(COc1ccc(Cl)cc1Cl)N/N=C/c1ccc[nH]1 | 13.5µM | ? | 0 | 0 | - | 0
CC(/C=N/NC(=O)CSc1nnc(SCc2ccccc2)s1)=C\c1ccco1 | 21.3µM | 0 | 0 | 0 | 0 | 0
CCCn1c(N)c(N(CCOC)C(=O)COC(=O)CSc2cc(C)c3ccccc3n2)c(=O)[nH]c1=O | 0 | 0 | 0 | 0 | - | 0
COc1ccc(-c2noc(CCC(=O)Nc3cc(Cl)c(OC)cc3OC)n2)cc1 | 8.49µM | 0 | 0 | ? | 0 | 0
O=C(OCc1nnc(-c2ccc(Cl)cc2)o1)c1ccncc1 | ? | 0 | 0 | 0 | 0 | 0
Cc1cc(C)cc(N(C(=O)c2cccs2)C2C=CS(=O)(=O)C2)c1 (stereo not drawn) | 0 | 0 | 0 | 0 | 0 | 0
O=C1NC(=S)CN1c1ccccc1 | ? | 0 | 0 | 0 | - | 0
CC(C)C(=O)Nc1nc2ccc(S(C)(=O)=O)cc2s1 | ? | 0 | 0 | 0 | 0 | 0
CCc1ccc(NC(=O)NC2CCCCCCC2)cc1 | 3.8µM | ? | 1.1µM | ? | - | 0.71µM
CCCCCCCCC1=NCCc2c1[nH]c1ccccc21 | 0 | 0 | 0 | 0 | - | 0
CC(=O)Nc1ccc(NC(=O)COc2cc(C)cc3oc(=O)cc(C)c23)cc1 | 0 | 0 | 0 | 0 | - | 0
CN(C)CCN1CC(O)=C(c2nc3ccccc3s2)C1=N | 0 | 0 | 0 | 0 | - | 0
CC(OC(=O)c1cccc(-n2cnnn2)c1)C(=O)Nc1ccc(F)cc1Cl (stereo not drawn) | 0 | 0 | 0 | 0 | - | 0
CCCCNc1ncnc2c1cnn2-c1ccc(C)cc1C | 0 | 0 | 0 | 0 | 0 | 0

Bioassay records: PubChem BioAssay, National Center for Advancing Translational Sciences (NCATS)
